PubChem BioAssay AID1847 (The Scripps Research Institute Molecular Screening Center, 2009)
“And” between values parts separate entries of the source, which are not always exact repeats. Identical values can stand only once. Hit rate of the full screen: of about 2,300 compounds, about 1,100 (48%) were called active.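 Rule for the calls: active = inhibition above the mean inhibition of all tested sample wells plus 3 SD (cut at about 10% in these data); inactive = the rest.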 The set was probably picked from earlier hits. Not all results are given here.

Each molecule was assayed against Luciferin 4-monooxygenase (Photinus pyralis) (UniProt P08659) (assay: native FLuc enzyme inhibition – biochemical, luminescence, triplicate, artefact control for HSP90 inhibitor project, confirmation (AID 1847;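 note: 0% = DMSO with luciferase and 100% = wells lacking luciferase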)). Settings: purified native firefly luciferase, at 5.9 µM, stronger effect = higher value.
Luciferin 4-monooxygenase (Photinus pyralis), sequence (P08659 whole entry, looked up): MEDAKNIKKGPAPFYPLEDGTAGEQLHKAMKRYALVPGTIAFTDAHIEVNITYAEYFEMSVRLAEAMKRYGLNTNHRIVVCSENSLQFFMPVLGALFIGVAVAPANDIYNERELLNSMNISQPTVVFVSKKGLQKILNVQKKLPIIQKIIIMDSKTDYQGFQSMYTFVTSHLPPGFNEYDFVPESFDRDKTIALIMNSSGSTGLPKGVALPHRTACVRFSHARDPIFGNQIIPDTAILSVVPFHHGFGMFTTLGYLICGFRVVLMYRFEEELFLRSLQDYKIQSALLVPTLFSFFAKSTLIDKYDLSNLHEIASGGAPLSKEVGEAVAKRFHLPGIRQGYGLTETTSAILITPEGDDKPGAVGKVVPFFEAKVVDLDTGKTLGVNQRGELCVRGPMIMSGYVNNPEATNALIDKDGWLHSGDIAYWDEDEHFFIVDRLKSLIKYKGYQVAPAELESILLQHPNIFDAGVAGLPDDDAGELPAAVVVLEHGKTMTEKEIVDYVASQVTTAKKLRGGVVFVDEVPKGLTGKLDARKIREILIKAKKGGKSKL

| Structure (SMILES) | inhibition |
| --- | --- |
| O=C(CN1C(=O)c2ccccc2S1(=O)=O)N1CCc2ccccc21 | -9.57% (inactive) |
| O=C(OC1CCOC1=O)c1ccc(-c2nc3ccccc3s2)s1 (stereo not given) | 65.2% (active) |
| Clc1ccc2nc(CSc3ccccc3)cn2c1 | 53% (active) |
| O=C(O)c1ccc(N=NN2CCOCC2)cc1 | -12.9% (inactive) |
| CC(C)(C)OC(=O)c1c(N)n(CCCN2CCCC2=O)c2nc3ccccc3nc12 | -7.33% (inactive) |
| CCOc1c(Br)cc(/C=C2\C(=O)N(CCC#N)N=C2C)cc1OC | 29.9% (active) |
| CCCCCc1ccc(-c2ccc(C(=O)O)cc2)nc1 | 57.8% (active) |
| C/C(=N\NC(=S)NC1CCCCC1)c1ccc(C)o1 | -11.1% (inactive) |
| Cc1csc(SCC(=O)Nc2sccc2C#N)n1 | 8.6% (inactive) |
| Cc1nc2ccc(C(=O)O)cc2[nH]1 | 4.87% (inactive) |
| COc1ccc(Cl)cc1NC(=O)Cn1nc(-c2ccc(C)cc2)n(C)c1=S | -10.3% (inactive) |
| O=C(Nc1ccccc1C(=O)O)c1ccc(N2C(=O)C3CC=CCC3C2=O)cc1 (stereo not given) | -15.7% (inactive) |
| Cc1ccc(Nc2nc(-c3sc(NC(=O)c4ccccc4)nc3C)cs2)cc1 | -23.6% (inactive) |
| Cc1ccc(C(=O)COC(=O)c2cccc(N3C(=O)c4c(C)nc5ccccc5c4C3=O)c2)cc1C | -20.1% (inactive) |
| CCN(CCCNC(=O)c1ccc2c(c1)NC(=O)CN2C)c1cccc(C)c1 | -5.03% (inactive) |
| COc1ccc(-c2cn3ccc(C)cc3n2)cc1 | 69.7% (active) |
| Cc1ccc2nc(/C(C#N)=C\c3ccc(OC(=O)c4cccs4)cc3)[nH]c2c1 | -9.37% (inactive) |
| N#C/C=C\Oc1ccc(Cl)cc1N | -7.1% (inactive) |
| Cc1ccc(-n2c(SCC(=O)Nc3ncc(Cl)cc3Cl)nc3ccccc32)cc1 | -5.93% (inactive) |
| Cc1ccc2nc(-c3ccc(Br)cc3)cn2c1 | 81.5% (active) |
| COc1cc(SC)ccc1C(=O)Nc1nc(C)cs1 | 90.1% (active) |
| Cc1cccc(NC(=O)/C=C/c2ccc3c(c2)OCO3)n1 | 30.9% (active) |
| Clc1ccc(-c2cc(-c3ccccn3)on2)c(Cl)c1 | 81.9% (active) |
| CSCCC(C(=O)NC1=NCCS1)N1C(=O)c2ccccc2C1=O (stereo not given) | -8.47% (inactive) |
| O=C(CSC(=S)N1CCOCC1)c1ccccc1 | 34.5% (active) |

| Structure (SMILES) | inhibition |
| --- | --- |
| COc1ccc(/C=N/Nc2ccccc2C(=O)O)cc1 | 23.4% (active) |
| COc1cc(CNC2CCCCC2)c(Br)cc1OC1CCCC1 | 1% (inactive) |
| Oc1c(C=Nc2cccc3nsnc23)ccc2ccccc12 | -18.8% (inactive) |
| CCOc1ccc(C2NC(=S)NC3=C2CCc2ccccc23)cc1 (stereo not given) | 27.2% (active) |
| O=c1oc(/C=C/c2ccccc2)nc2ccccc12 | -16.5% (inactive) |
| O=[N+]([O-])/C=C/c1ccc2c(ccn2Cc2ccccc2)c1 | 5.87% (inactive) |
| COc1ccc(-n2nnnc2-c2nc3ccccc3s2)cc1 | 52.3% (active) |
| COc1cccc(/C=C/c2ccc3ccccc3n2)c1OC(C)=O | -12.7% (inactive) |
| COCc1cc(=O)[nH]c2cc(NC(=O)C(F)(F)F)c(C)cc12 | -7% (inactive) |
| CCCCNC(=O)Nc1c(C)cc(SC#N)cc1C | -1.43% (inactive) |
| CN(c1ccc2nc3ccccc3c(=O)n2n1)C1CCCCC1 | 87.3% (active) |
| Cc1cccc(CCNC(=O)Cn2ncc3c([nH]c4ccc(C)cc43)c2=O)c1 | -0.53% (inactive) |
| COc1ccc(-c2nc(-c3ccccc3)no2)c(OC)c1 | 81.7% (active) |
| Cc1ccc(C(=O)O/N=C(\N)c2ccccn2)cc1Cl | 79.1% (active) |
| O=C(Nc1nc2ccccc2s1)c1ccc2c(c1)OCO2 | 56% (active) |
| C=CCN1CCN(C(=O)CCCc2ccccc2)CC1 | 37.2% (active) |
| O=C(Cn1c[n+](CC(=O)c2ccc([N+](=O)[O-])cc2)cn1)c1ccc([N+](=O)[O-])cc1 | -6.5% (inactive) and -8.93% (inactive) |
| Cc1ccsc1C(=O)OCC(=O)c1cc(C)n(CC2CCCO2)c1C (stereo not given) | 85.4% (active) |
| Cn1c(-c2ccco2)nc2cc3ccccc3cc21 | 51.4% (active) |
| CC(C)c1nc2ccc(C(=O)O)cc2[nH]1 | 31.5% (active) |
| O=C(Cc1ccccc1)N1CCN(S(=O)(=O)c2ccc([N+](=O)[O-])cc2)CC1 | -3.47% (inactive) |
| Cc1ccc(-c2cn3cc(C)ccc3n2)cc1 | 87.3% (active) |
| CC(C)Nc1ccc(-n2nc3ccccc3[n+]2[O-])cc1 | 44% (active) |
| COc1ccc(CNC(=O)/C(C#N)=C/c2cccc(OC)c2OC)cc1 | -0.6% (inactive) |
| O=C(Nc1cccnc1)c1noc2c1CCCCC2 | 38.6% (active) |

| Structure (SMILES) | inhibition |
| --- | --- |
| CCc1ccc2oc(-c3ccc(N)cc3)nc2c1 | 51% (active) |
| CCS(=O)(=O)c1cc([N+](=O)[O-])c(Sc2ccccc2N)s1 | 46% (active) |
| Cc1nn(CC(=O)Nc2ccc(F)cc2)c(=O)c2ccccc12 | -7.73% (inactive) |
| CCOC(=O)C1=C(c2ccc(OC)cc2)C(=O)c2ccccc2C1=O | -5.23% (inactive) |
| COC(=O)C1[C@H]2SC(C)(C)C(C(=O)OC)N2C(=O)N1Cc1nc2ccccc2s1 (stereo not given in full) | -10.3% (inactive) |
| CCOC(=O)N1CCN(Cc2nc3c(c(=O)n(C)c(=O)n3C)n2Cc2ccccc2)CC1 | -8.93% (inactive) |
| Cc1cnc(NC(=O)c2ccccn2)s1 | 15.6% (active) |
| COc1cc(NS(=O)(=O)c2ccc3ccccc3c2)c2ncccc2c1 | -7.83% (inactive) |
| CC(C)CNC(=O)CC(NCC(C)C)C(=O)O (stereo not given) | -6.07% (inactive) |
| Cc1nnc(SCC(=O)N2c3ccccc3C(C)(c3ccc(Cl)cc3)CC2(C)C)s1 (stereo not given) | -1.27% (inactive) |
| Cc1ccc(C(=O)CSc2ccccc2C(=O)O)cc1 | -0.87% (inactive) |
| CN(C)c1ccc(-n2cccc2/C=N/n2cnnc2)cc1 | -11.7% (inactive) |
| CCOC(=O)CNC(=O)c1nn(-c2cccc(OC)c2)c(=O)c2ccccc12 | -3.73% (inactive) |
| COc1ccc(C(=O)Nc2ccccc2C(=O)N/N=C/c2ccccc2OC)cc1 | 43.8% (active) |
| Cc1sc2nc(CSCC(=O)Nc3c(Cl)cccc3Cl)[nH]c(=O)c2c1C | -10.5% (inactive) |
| CN(CCO)c1ccc(/C=N/Nc2nncc3ccccc23)cc1 | 84.2% (active) |
| Cc1nc(NC(=O)c2cccc(Cl)c2)sc1-c1csc(Nc2cccc(Cl)c2)n1 | -10.7% (inactive) |
| CCOc1ccc(N/C=C/C(=O)c2ccccc2)cc1 | 62.8% (active) |
| CCc1ccc(Nc2ncc3c(n2)CC(c2ccco2)CC3=O)cc1 (stereo not given) | -15% (inactive) |
| COc1ccc(C(=O)/C=C/Nc2ccccn2)cc1 | 90.9% (active) |
| COC(=O)c1sc(NC(=O)c2ccc(OC)cc2OC)nc1C | 56.6% (active) |
| CCOc1ccc(OCc2cccc(C(=O)N(CC)CC)c2)cc1 | 22.5% (active) |
| c1ccc(-c2ccc3c(c2)NC(C2Nc4cc(-c5ccccc5)ccc4O2)O3)cc1 (stereo not given) | -6.37% (inactive) |
| CCOC(=O)c1nc(C)n(-c2ccc(Cl)cc2Cl)n1 | -5.2% (inactive) |
| c1ccc(-c2noc(-c3cccs3)n2)nc1 | 27.4% (active) |

| Structure (SMILES) | inhibition |
| --- | --- |
| COc1ccc(/C=C/c2noc(-c3ccccc3OC(C)=O)n2)cc1 | -12.5% (inactive) |
| CCOc1ccc(OCc2ccc(C(=O)N(C)c3ccccc3)o2)cc1 | -13.3% (inactive) |
| COC(=O)c1sc(NC(=O)c2csc3c2CCCC3)nc1C | -24.8% (inactive) |
| CCN(CC)CCn1c(N)c(S(=O)(=O)c2ccccc2)c2nc3ccccc3nc21 | -7.93% (inactive) |
| COc1cccc2c(C)c(C(=O)O)[nH]c12 | 30.6% (active) |
| COc1ccc(Nc2ncnc3ccc(Br)cc23)c(OC)c1 | 55.5% (active) |
| O=C(Nc1ccccc1)c1ccc2c(c1)OCCCO2 | 32.8% (active) |
| O=C1CCC([N+](=O)[O-])C(c2ccccc2Br)N1 (stereo not given) | -7.7% (inactive) |
| COc1ccc(C(=O)Nc2ccccc2C(=O)N/N=C/c2ccc(O)c(OC)c2)cc1 | 93.5% (active) |
| CCOc1ccc(-c2nnc(-c3ccco3)o2)cc1 | 56.9% (active) |
| c1c2c(cc3sc(N4CCCCC4)nc13)OCCO2 | 80% (active) |
| CCCS(=O)(=O)N1CCCC(C(=O)NCCN2CCCCC2C)C1 (stereo not given) | -4.93% (inactive) |
| CCCCC(=O)Nc1nc(C)c(-c2csc(Nc3ccc(Cl)cc3)n2)s1 | -9.5% (inactive) |
| CCc1nc(SCC(=O)Nc2ccccc2OC)n[nH]1 | 0.13% (inactive) |
| Nc1ccc(-c2nnc(-c3ccccc3)o2)cc1 | -10.8% (inactive) |
| CC(OC(=O)c1ccc2noc(-c3ccccc3)c2c1)C(N)=O (stereo not given) | -3.9% (inactive) |
| CCCOc1ccc(C(=O)NCCc2ccccc2)cc1 | 44% (active) |
| Cc1ccc(Nc2nc(-c3ccc(O)cc3O)cs2)nc1 | -25.8% (inactive) |
| Clc1cccc(N=C2NN=C(c3ccc4c(c3)OCCO4)CS2)c1 | 36.7% (active) |
| Cc1cc(C(=O)COC(=O)C2CC2)c(C)n1-c1ccc(F)cc1 | 88.4% (active) |
| CCCCOCCCNC(=O)c1ccccc1OCC | -6.47% (inactive) |
| Cc1cccc(C(=O)OC(C)CN2CCN(C)CC2)c1 (stereo not given) | -7.93% (inactive) |
| Cc1nc2cc(NC(=O)Nc3cccc(F)c3)ccc2n1C | 21.4% (active) |
| O=C(Nc1ccc2c(c1)OCCO2)C1CCCN(c2ncccn2)C1 (stereo not given) | 20.5% (active) |
| COc1cc(C(=O)NN(CCC#N)C2=NS(=O)(=O)c3ccccc32)cc(OC)c1OC | -6.77% (inactive) |
